How the values were obtained:
[1] = target: T1, Aspartate--tRNA(Asp/Asn) ligase (Mycobacterium tuberculosis (strain ATCC 25618 / H37Rv)) (UniProt P9WFW3); assay: Assay for Asp RNA synthetase-1 from Mycobacterium tuberculosis; format: functional; set-up: scale not given: direction of the effect not stated beside the values; settings: 30 µM; also: in the data most compounds retested in dose-response had high values
T1 sequence (whole entry): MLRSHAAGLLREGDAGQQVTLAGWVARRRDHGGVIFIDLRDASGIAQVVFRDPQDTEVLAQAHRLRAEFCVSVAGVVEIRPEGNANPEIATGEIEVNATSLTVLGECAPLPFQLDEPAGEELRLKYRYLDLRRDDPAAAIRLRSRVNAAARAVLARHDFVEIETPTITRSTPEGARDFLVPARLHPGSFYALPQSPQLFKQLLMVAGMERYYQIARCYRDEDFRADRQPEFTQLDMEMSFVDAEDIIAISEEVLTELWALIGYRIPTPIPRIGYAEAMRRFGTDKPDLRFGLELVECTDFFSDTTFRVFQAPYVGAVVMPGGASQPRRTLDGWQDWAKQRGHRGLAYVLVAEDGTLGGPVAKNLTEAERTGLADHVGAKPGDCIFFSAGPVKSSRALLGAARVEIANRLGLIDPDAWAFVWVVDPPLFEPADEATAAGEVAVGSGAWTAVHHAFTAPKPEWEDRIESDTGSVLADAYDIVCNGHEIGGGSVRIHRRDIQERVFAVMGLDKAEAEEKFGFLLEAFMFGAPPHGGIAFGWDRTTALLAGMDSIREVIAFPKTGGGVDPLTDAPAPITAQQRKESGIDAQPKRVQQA

[2] = target: Shiga toxin 2 (Escherichia coli O157:H7) (UniProt P09385+P09386); assay: E. coli 0.157:H7 Shiga Toxin SOP - stx2 screening assay; format: functional; set-up: scale not given: direction of the effect not stated beside the values; settings: 30 µM

| SMILES | Percent Effect [1] | Percent Effect [2] |
| --- | --- | --- |
| COc1cccc(CN(C)Cc2ccc(C#N)cc2)c1OC | -1.31% | 9.74% |
| CCc1n[nH]c(C2CN(C(=O)c3ncoc3C(C)C)CCO2)n1 (centres undefined) | 2.8% | -12.1% |
| O=C(CN1CCCCC1Cn1cncn1)NCc1ccccn1 (centres undefined) | 4.05% | 4.47% |
| CC1CN(c2ccc(CNC(=O)c3ccn(C)c(=O)c3)cn2)CCO1 (centres undefined) | -6.51% | -19.6% |
| Cn1ncc2c(=O)[nH]c(CN3CCCC3c3cccs3)nc21 (centres undefined) | -0.799% | 3.97% |
| CCN(C)c1ncnc2c1CCN(Cc1ccc(OC)cc1)CC2 | 7% | 4.46% |
| O=S(=O)(C1CC1)N1CCO[C@H]2[C@H](OCC3CCCC3)CC[C@@H]21 | 0.291% | 8.36% |
| Cc1ccc(NC2CCN(C(=O)c3c(C)noc3C)CC2)nn1 | -3.12% | 7.22% |
| CCN1CC(C(=O)NC(C)(C)CC(C)(C)C)CC1=O (centres undefined) | 2.27% | -6.14% |
| CN(C)CC(=O)N1CCCC2(CCC(=O)N(CCc3c[nH]cn3)C2)C1 (centres undefined) | 0.773% | -43.1% |
| CC(C)(C)n1ncc2c1CCCC2NCc1cccc2c1OCO2 (centres undefined) | -0.568% | -1.18% |
| CC(C)(C)C(=O)N1CCCC1c1nc(O)cc(-c2ccccn2)n1 (centres undefined) | -4.27% | 5.71% |
| Cc1cccc(N2CCN(CCCNC(=O)c3nccn3C)CC2)c1 | -3.22% | -11.1% |
| Cc1ccc(NC2CCN(C(=O)c3n[nH]c4ccccc34)CC2)nn1 | 0.985% | -18.6% |
| Cc1cn2c(n1)CCC(NC(=O)CCn1ccnn1)C2 (centres undefined) | -3.77% | 19.8% |
| Cc1cc(C(=O)NCc2ccccn2)no1 | -4.62% | -0.424% |
| COc1ccc(C(=O)Nc2cnn(CC(=O)NC3CCCC3)c2)c(O)c1 | 1.25% | -54.5% |
| COc1ccc(C2CCCN2C(=O)NCCNc2ncccn2)cc1 (centres undefined) | 10.2% | -17.2% |
| CCc1nc(C)c(C(=O)NCCNc2cnccn2)s1 | 4.33% | 8.72% |
| Cc1cnn(CCC(=O)N2CCC(Nc3cccnn3)CC2)c1 | 1.38% | 16.1% |
| O=C(NCCOc1ncc(Cl)cc1Cl)c1ccncc1 | 5.64% | -19.5% |
| COCC1CN(S(C)(=O)=O)Cc2ncn(CC3CC3)c21 (centres undefined) | -3.82% | -1.74% |
| CN(Cc1ccccc1O)C(=O)NC1CCCN(c2ncccn2)C1 (centres undefined) | -4.06% | 34% |
| CN(C)CCN1CCC2(CC1)CN(c1cccnc1)C(=O)CO2 | 4.6% | -5.11% |

| SMILES | Percent Effect [1] | Percent Effect [2] |
| --- | --- | --- |
| Cc1cnn(C2CCCN(C(=O)c3ccnc(-n4ccnc4)c3)C2)c1 (centres undefined) | 3.27% | -22.4% |
| CC(C(=O)N1CCCC1)N1CCC(c2nccn2CC2CCC2)CC1 (centres undefined) | -1.49% | -1.48% |
| c1ncc(Nc2nccc(C3CCCCN3CC3CCCCC3)n2)cn1 (centres undefined) | 0.28% | -0.91% |
| COc1ncc(C2(O)CCN(Cc3cccs3)CC2)c(OC)n1 | -0.868% | -24.4% |
| Cc1cc(C(=O)N2CCCCC2C)ccc1NCC(=O)N1CCOCC1 (centres undefined) | -12.3% | -49.1% |
| CCNC(=O)N(C)C(c1cccc(F)c1)c1ccccn1 (centres undefined) | -4.31% | -5.85% |
| CC(C)c1nc(C2CCCN(C(=O)Cc3cccnc3)C2)no1 (centres undefined) | -2.44% | 23.6% |
| CCC(NC(N)=O)c1ccccc1OCC(=O)N1CCCC1 (centres undefined) | -1.5% | -58.1% |
| CCC1=N[C@@]2(CC[C@@H]3CN(C(=O)NCc4ccccc4)C[C@@H]32)C(=O)N1C | 2.18% | 3.06% |
| Cc1cccc(C(=O)NCCCN2CCN(c3ccccc3)CC2)c1 | 0.86% | -54% |
| CCOC(C)c1nc(CN2CCNCC2)cs1 (centres undefined) | -2.26% | -12.7% |
| CC(C)N(C)Cc1nnc2n1CCN(Cc1ccncc1)CC2 | 3.87% | 1.49% |
| O=C(NCc1ccccc1)N1CCC2(CC(=O)N(c3ccsc3)C2)C1 (centres undefined) | -2.24% | -10.6% |
| CC(C)CN1Cc2c(C(=O)N(C)C)ncn2-c2ccccc2S1(=O)=O | -2.86% | 4.89% |
| COc1cccc(CN(C)C(=O)CSc2ccc3c(c2)OCCO3)c1 | 0.12% | 7.23% |
| O=S(=O)(CCCN1CCCC1Cn1cccn1)c1ccccc1 (centres undefined) | -2.01% | -4.23% |
| OCCN1CCN(Cc2coc(-c3ccc(Cl)cc3)n2)CC1 | 4.16% | 3.75% |
| CN(C)C(=O)C1(CCCc2ccncc2)CCCN1 (centres undefined) | -0.998% | 11.3% |
| CCOc1ccc(C(C)NC(=O)N2CCC(C(N)=O)CC2)cc1OC (centres undefined) | -0.725% | 10.2% |
| O=C(CC1CCCC1)NCCn1ccc(-c2ccncc2)n1 | 7.45% | 3.58% |
| CN(Cc1nnc(C2CC2)n1C)C(=O)c1ccnc(OC2CCC2)c1 | -0.39% | 3.48% |
| CS(=O)(=O)N1CCOCC2(CN(Cc3ccco3)CCO2)C1 (centres undefined) | -7.59% | -18.6% |
| Cc1cc(=O)n(CC(=O)NCC2CCCO2)c(-c2cccc(Cl)c2)n1 (centres undefined) | 8.05% | -13.2% |
